Bioassay records: PubChem, National Center for Advancing Translational Sciences (NCATS)
The list is not random: actives were taken first. Their share in the collection is about 5.9%.
HEK293 tox – cytotoxic in the GLP-1 receptor inverse agonist counter-screen; HEK293 cAMP-luciferase reporter cells, luminescence, 24 h; Potency, µM (titrated, usually from 38.3 µM), inactives show at the highest dose activity change, negative = inhibition, usual class: inhibitors; 0.13% of 410,000 active;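 further: loss of luciferase light is scored as toxicity; on the % scale 0 is the no-effect control and ±100 the full control effect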
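Compound-treated cells are incubated 24 hr at 37 deg C under 5% CO2 after a 12 hour attachment period, then luciferase detection reagent is added and luminescence is measured following 12 min at room temperature; lowered signal indicates toxicity.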
GLP-1R inv ag – acts as inverse agonist at human GLP-1 receptor. HEK293 GLP-1R CRE-luciferase, luminescence, 24 h; GLP-1R form is constitutively active. Potency, µM (titrated, usually from 38.3 µM), without a hit: top-dose activity change, negative = inhibition, actives largely listed as inhibitors. 1.6% of 410,000 active; further: on the % scale 0 is the no-effect control and ±100 the full control effect; nearly all actives have a fitted effect of over 55% in size
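qHTS in 1536-well format: reporter HEK293 cells expressing constitutive GLP-1R activity in DMEM + 10% Nu serum, 24 hr with compounds at 37 deg C, luminescence read after 12 min with detection reagent.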
Gal4-VP16 FLuc – Gal4-VP16 reporter inhibition counter-screen; Potency, µM (series often up to 53.6 µM), for the others: top-dose activity, negative = inhibition, most hits filed as inhibitors; 3.5% of 310,000 active; AID 2546; Drosophila S2 Gal4-VP16 UAS-luciferase, luminescence, 20 h;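 further: Gal4-VP16 expression switched on by copper sulfate through the metallothionein promoter; on the % scale 0 is the no-effect control and ±100 the full control effect; nearly all actives have a fitted effect of over 50% in size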
GLP1R ag – GLP-1 receptor (human) agonism; AID 624172; Potency, µM (top dose mostly 45.6 µM), without a hit: at the highest dose activation, most hits filed as activators; HEK293 GLP-1R CRE-luciferase, luminescence, 4-6 h; cells express a hypersensitive GLP-1R form; 0.007% of 380,000 active; further: % of control where 0% means no effect
RORg inh – ROR gamma (mouse) transcription inhibition. P51450. Drosophila S2 Gal4-RORgamma UAS-luciferase reporter, 20 h. Potency, µM (highest dose often 53.6 µM), for the others: at the highest dose activity change, negative = inhibition, usual class: inhibitors. 5.4% of 310,000 active; further: on the % scale 0 is the no-effect control and ±100 the full control effect; nearly all actives have a fitted effect of over 60% in size
Target sequence (P51450 whole entry, looked up, the tested form may be a part): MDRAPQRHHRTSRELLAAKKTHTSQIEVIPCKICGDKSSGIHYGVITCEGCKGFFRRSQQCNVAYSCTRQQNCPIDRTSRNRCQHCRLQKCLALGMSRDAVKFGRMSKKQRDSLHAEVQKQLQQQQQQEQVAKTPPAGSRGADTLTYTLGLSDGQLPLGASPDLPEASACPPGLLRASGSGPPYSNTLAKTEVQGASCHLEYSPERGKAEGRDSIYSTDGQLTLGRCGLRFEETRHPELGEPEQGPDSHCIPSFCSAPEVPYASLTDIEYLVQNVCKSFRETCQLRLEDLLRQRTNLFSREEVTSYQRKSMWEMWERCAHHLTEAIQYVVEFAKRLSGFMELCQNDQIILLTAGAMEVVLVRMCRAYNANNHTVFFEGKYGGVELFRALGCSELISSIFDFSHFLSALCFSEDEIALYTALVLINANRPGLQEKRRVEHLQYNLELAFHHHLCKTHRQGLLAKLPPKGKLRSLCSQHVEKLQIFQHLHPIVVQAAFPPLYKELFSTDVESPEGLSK
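In this cell-based reporter format, copper sulfate (700 uM final) drives Gal4–ROR gamma fusion expression from a metallothionein promoter in Drosophila Schneider cells; compounds preincubated 1 hr, reporter read after 20 hr at ambient temperature.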
Numbers without * were called inactive; ? = inconclusive; . = no result given; [ ] = remark or other dose. The call rests on the fitted dose curve; in most records, active means well fitted curve in the direction sought with a large enough effect; inconclusive means small, poorly fitted or top-dose-only effect, or another doubt; inactive means no such curve, though single readings can be large; an effect the other way counts as inactive or inconclusive. Potency means the concentration at half of the fitted maximal effect.

SMILES | HEK293 tox | GLP-1R inv ag | Gal4-VP16 FLuc | GLP1R ag | RORg inh
Cn1cccc1CNC(=S)Nc1ccccc1Cl | 8.6% | 1.5% | -6.9% | 7.4% | 6.31µM*
CCOc1ccc(NC(=S)NCc2ccc3[nH]c(C)cc3c2)cc1 | -5.4% | ? | 10µM* | 3.8% | 2.51µM*
COc1ccc2nc(-c3ccc(F)cc3)sc2c1 | . | . | . | -9.0% | .
Cc1ccc(C(=O)c2ccccc2C(=O)O)c(O)c1 | 2.5% | 3.1% | 2.2% | -2.0% | 1.4%
COc1ccccc1CCC(=O)Nc1nc2ccccc2[nH]1 | ? | ? | ? | 3.0% | ?
CCOc1ccc(NC(=S)NNC(=S)Nc2cccc(C(F)(F)F)c2)cc1 | -23.0% | ? | -18.5% | 14.9% | ?
CCCCN(C)S(=O)(=O)c1ccc(C(=O)Nc2nnc(C3=COCCO3)o2)cc1 | -9.4% | -8.4% | 1.78µM* | 0.4% | 0.708µM*
O=C1N(Cc2cccc(Cl)c2)C[C@@H]2C[C@@H](c3cccc4ncccc34)N3CCC[C@@]123 | -3.3% | 10µM* | -2.6% | 7.5% | 24.0%
CCOC(=O)C1(C)Oc2ccccc2C(C(=O)OC)=C1C(=O)OC (stereo unspecified) | -7.6% | 4.7% | 0.8% | 2.5% | 10.3%
Cc1cccc(NC(=O)c2ccc3nc(CCc4ccccc4)oc3c2)c1C | 7.6% | 12.2% | . | . | .
COc1ccc2[nH]cc(CCNc3ncncc3-c3ccoc3)c2c1 | . | . | 11.2µM* | . | -6.2%
O=c1[nH]c2sc3c(c2c(=O)n1Cc1ccccc1)CCC3 | 10.7% | 9.5% | -0.6% | 26.5% | -14.8%[10 µM]
Cc1ccc(NC(=O)CN(C)C(=O)C(Sc2ccccc2)c2ccccc2)cc1 (stereo unspecified) | -25.7% | 8.91µM* | . | 0.0% | .
CC12CCC=CC1C(c1cccc([N+](=O)[O-])c1)N(Cc1ccccc1)C2=O (stereo unspecified) | . | . | -6.1% | . | ?
CC(C)N=C=NC(C)C | . | . | -4.8% | . | 5.3%
CC(NC(=O)c1ccc2c(c1)OCCO2)C(=O)O (stereo unspecified) | -1.6% | -25.3% | 4.4% | -0.3% | 5.3%
CCc1ccc(S(=O)(=O)c2nnn3c2nc(NCCC(C)C)c2cc(Cl)ccc23)cc1 | 20.6% | 6.6% | . | . | .
Fc1ccccc1NC(=S)NNc1ncc(C(F)(F)F)cc1Cl | ? | -24.9% | 15.8µM* | -3.0% | ?
Cc1ccnc(NS(=O)(=O)c2ccc(NC(=O)c3cc(=O)c4ccc(C)c(C)c4o3)cc2)n1 | 20.0% | 6.8% | . | . | .
COc1ccc(C(=O)N2CCC3(CC2)CCN(c2cccc(-c4ccccc4)c2)CC3)cc1 | . | . | -10.4% | . | 2.8%
O/N=C/c1ccnc(SCc2ccc(Cl)cc2)n1 | -4.5% | ? | -8.1% | 27.1% | 20.2%
S=c1[nH]nc(-c2ccco2)n1-c1ccc(Br)cc1 | 20.3% | -1.5% | . | 0.7% | .
Cc1cc(C(=O)N/N=C/c2cccs2)n[nH]1 | -18.0% | 6.3% | 3.1% | 8.3% | 17.4%
Cc1ccc2[nH]cc(CCNC(=O)Nc3ccccc3)c2c1 | -15.8% | ? | -17.2% | 7.7% | ?
CCN1CCN(S(=O)(=O)c2ccc(Cl)c(C(=O)N(CCc3ccccc3)Cc3ccccc3)c2)CC1 | ? | ? | . | 4.9% | .
SMILES | HEK293 tox | GLP-1R inv ag | Gal4-VP16 FLuc | GLP1R ag | RORg inh
O=C(CSCc1ccccc1Br)NNC(=S)NCc1ccco1 | 0.1% | ? | 10µM* | 0.6% | ?
O=C1N/C(=N\N=C\c2ccco2)SC1Cc1ccccc1[N+](=O)[O-] (stereo unspecified) | 3.98µM* | 7.08µM* | 5.01µM* | -6.2% | 3.16µM*
Cc1cc(NC(=O)c2ccc3c(c2)C(=O)N(C2CCCCC2)C3=O)no1 | -1.5% | 6.7% | 7.6% | -11.4% | -12.4%
CCc1c(C)nc2c(-c3ccccc3)c(C)[nH]n2c1=O | 5.4% | 7.1% | ? | -6.2% | 11.2µM*
Cc1nc(N2CCOCC2)c2c(C(=O)N3CCN(c4ccccc4F)CC3)c(C)oc2n1 | 15.3% | 11.3% | . | . | .
O=C1CCC[C@@H]2[C@H](Cc3ccccc3)[C@@H](O)C[C@@H]3CCN1[C@@H]32 | -12.5% | 5.7% | . | -2.5% | .
O=C(/C=C/Nc1ccccc1F)c1ccc(Br)cc1 | -9.3% | -16.5% | ? | -17.9% | 10µM*
COc1cc(NCCCC(C)N)c2ncccc2c1 (stereo unspecified) | ? | ? | ? | -32.3% | 2.24µM*
O=C(Nc1ccccc1C(=O)N/N=C/c1ccco1)c1ccccc1 | 17.3%[1.53 µM] | 11.4% | ? | 0.4% | 7.94µM*
COc1ccc(C2Oc3ccccc3C3=C2C(c2cccs2)n2ncnc2N3)cc1 (stereo unspecified) | ? | ? | 2.51µM* | 2.9% | ?
C=CCOc1ccc(CNc2nccs2)cc1OCC | -0.1% | ? | -19.7% | ? | 24.7%
Cc1ccc(C)c(-c2nn(CC(=O)Nc3cc(F)ccc3F)c(=O)c3c2CCCC3)c1 | -3.7% | ? | . | . | .
O[C@@H](CNC[C@H](O)[C@H]1CCc2cc(F)ccc2O1)[C@@H]1CCc2cc(F)ccc2O1 | . | . | . | -0.9% | .
Cn1cccc1/C=N/n1c(-c2ccc(C(C)(C)C)cc2)n[nH]c1=S | 0.8% | ? | ? | 12.6% | 2.24µM*
Cc1cc(C)cc(NC(=O)NCC(O)COc2ccc([N+](=O)[O-])cc2)c1 (stereo unspecified) | 2.0% | 8.91µM* | -0.6% | 12.2% | 12.5%
O=C(NN=C1c2ccccc2-c2ccccc21)c1ccccn1 | -3.7% | -1.8% | 4.47µM* | -1.6% | 3.16µM*
C=C(C(C)=O)C(O)c1cccc(Br)c1 (stereo unspecified) | . | . | 13.3% | . | -1.0%
Cc1cccc(NC(=S)NCc2cccs2)c1C | -21.2% | ? | 10µM* | 2.6% | 3.55µM*
O=C(Nc1nc2cc3c(cc2s1)OCCO3)C1=COCCO1 | -6.7% | ? | 2.24µM* | -1.5% | 1µM*
O=C(Nc1nnc(-c2ccco2)o1)c1cccc(Cl)c1 | -3.8% | -2.8% | 2.82µM* | 0.3% | 3.55µM*
O=C(c1cc2ccc3cccnc3c2[nH]1)N1CCCCC1 | 4.1% | 6.31µM* | . | . | .
O=C(N/N=C/c1cccc([N+](=O)[O-])c1O)c1cccs1 | ? | ? | 0.794µM* | -2.7% | 1.12µM*
Cc1cc(SCC(=O)N/N=C/c2ccc(O)cc2O)c(C)cc1Br | -18.4% | 7.94µM* | -0.1% | -7.1% | ?
COc1ccc(-c2noc(CSc3nnc(C)n3-c3ccc(F)cc3)n2)cc1 | -2.7% | 3.4% | . | . | .
Cc1c(Cl)cccc1NC(=S)N1CCN(Cc2ccccc2)CC1 | -25.3% | ? | ? | -2.5% | 10µM*
S=C(NCCc1ccccc1)NCc1cccs1 | -3.2% | ? | -83.6% | 8.8% | 11.2µM*
